From PubChem BioAssay
Shiga toxin inh – A qHTS for Small Molecule Inhibitors of Shiga Toxin; Vero cells, Shiga toxin protein synthesis inhibition reporter; 290,000 compounds, 9.2% hits; inhibition, % at 38.7 µM; in the data active = inhibition mostly above about 28%, no sharp cut-off; inactive = mostly below about 43%
Pf growth 48h – Primary qHTS for delayed death inhibitors of the malarial parasite plastid, 48 hour incubation; P. falciparum luciferase growth in erythrocytes, 48 h; Potency, µM (titrated, usually from 28.7 µM), usual class: inhibitors; 310,000 compounds, 5.9% hits
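Growth was read as firefly luciferase luminescence after a 48 h, 37 C, 5% CO2 exposure of compounds to reporter-bearing P. falciparum cultures (0.1% parasitemia, 2% hematocrit final) in Albumax-supplemented RPMI 1640.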
HCMV antiviral – qHTS Assay for inhibitors of the human cytomegalovirus (HCMV); HFF cells, HCMV-luciferase reporter, 72 h; stronger effect = lower value; activity change, negative = inhibition, % at 57.5 µM; 410,000 compounds, 4.5% hits; in the data active = activity change below about -60%; inconclusive = no clear call, values can overlap the other calls; inactive = above about -39%
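Two compound doses tested in HFFs infected with HCMV-luciferase, MOI 1 PFU/cell, 72 h at 37C. Lysate luminescence read with OneGlo; data normalized against buffer-only and 10uM Salinomycin inhibitor controls.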
Cycloheximide cs – Cycloheximide Counterscreen for Small Molecule Inhibitors of Shiga Toxin; cell reporter, cycloheximide protein synthesis inhibition counterscreen; 300,000 compounds, 12% hits; max response, %; AID 2314, 2010; in the data active = max response mostly above about 13%, no sharp cut-off; inactive = mostly below about 14%; also: read at 38.3 µM for the half of the compounds with a filed dose
Pf growth 96h – Primary qHTS for delayed death inhibitors of the malarial parasite plastid, 96 hour incubation | P. falciparum luciferase reporter growth, 96 h | Potency, µM (series often up to 28.7 µM), hits mostly inhibitors | 320,000 compounds, 6.9% hits
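P. falciparum expressing integrated firefly luciferase, in erythrocytes at 2% hematocrit, 0.05% parasitemia, incubated with compounds 96 h at 37 C, 5% CO2. Growth inhibition read as loss of luminescence; two-generation exposure targets delayed-death apicoplast inhibitors.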
Of the large screens only hits and unclear results are named; the others gave an inactive call. Most compounds without a hit are left out; they make up all but 20% or so of the library. Unless noted, calls follow the shape of the dose curve; as a rule, active = well fitted inhibition curve with a large enough effect; inconclusive = small, poorly fitted or top-dose-only effect, or another doubt; inactive = no such curve, though single readings can be large or run the other way.

Cn1cc(CNC(=O)C2CCC(=O)N(Cc3ccccc3F)C2)cn1 (centres undefined)	Pf growth 96h inconclusive
COCCn1c(=S)[nH]c2cc(C(=O)N3CCCC(C)C3)ccc2c1=O (centres undefined)	HCMV antiviral inconclusive, Pf growth 96h inconclusive
COc1ccc(C(C)NC(=O)C2CCCC2)cc1OC (centres undefined)	Pf growth 48h inconclusive
O=C(Cn1ccc([N+](=O)[O-])n1)NCCc1c[nH]c2ccccc12	Shiga toxin inh 92, Cycloheximide cs 58
CCCCN(CCCNC(=O)c1cc(Nc2ccc(OC)c(OC)c2)nc2ccccc12)Cc1ccccc1	none (no result: Shiga toxin inh, Pf growth 48h, Cycloheximide cs, Pf growth 96h)
CCOc1ccc(CNC(=O)c2cc3c(=O)n(C)c4ccccc4c3s2)cc1	none (no result: Shiga toxin inh, Pf growth 48h, Cycloheximide cs, Pf growth 96h)
COc1ccc(OC)c(-n2c(=O)[nH]c3cc(C(=O)NCCc4ccc(OC)c(OC)c4)ccc3c2=O)c1	none (no result: Shiga toxin inh, Pf growth 48h, Cycloheximide cs, Pf growth 96h)
Cc1cc(C)n(CCC(=O)Nc2ccc(Cl)cc2)n1	none (no result: Shiga toxin inh, Pf growth 48h, Cycloheximide cs, Pf growth 96h)
Nc1c(-c2ccc(Cl)cc2)cnn1-c1ccccc1	Shiga toxin inh 114, Cycloheximide cs 37 (no result: HCMV antiviral)
COc1ccccc1NS(=O)(=O)c1cccc(C(=O)N/N=C/c2ccc3c(c2)OCCO3)c1	Shiga toxin inh 53, HCMV antiviral -63, Cycloheximide cs 28
COc1cccc(/C=N/n2c(=O)[nH]c3ccccc32)c1OC	Shiga toxin inh 41.7, Cycloheximide cs 38.5
O=C(CCn1c(=O)[nH]c2ccsc2c1=O)N1CCc2ccccc2C1	Pf growth 96h 10µM
CCc1ccc(Nc2cnn(-c3nc4ccccc4s3)c(=O)c2Cl)cc1	Shiga toxin inh 83.9, Cycloheximide cs 70.8, Pf growth 96h inconclusive
Cc1cc(C)n(CC(O)COc2ccc(Cl)cc2Cl)n1 (centres undefined)	Shiga toxin inh 29.0, Cycloheximide cs 29.8
COc1ccc(OCCSc2nnc(-c3ccccc3)n2N)cc1	none
COc1ccc(-c2csc(NC(=O)c3ccccc3NS(=O)(=O)c3ccc(F)c(F)c3)n2)cc1	Pf growth 48h 1.9µM, HCMV antiviral -100, Pf growth 96h inconclusive
COc1ccc(-c2nc(Cn3c(SCc4ccccc4F)nc4cccnc43)c(C)o2)cc1	none (no result: Shiga toxin inh, Pf growth 48h, Cycloheximide cs, Pf growth 96h)
NC(=O)COC(=O)c1ccccc1SCC(=O)NC1CCCCCC1	none
Cc1nn2c(=O)cc(COC(=O)c3ccc(NC(=O)c4cccc(Br)c4)cc3)nc2s1	none (no result: Shiga toxin inh, Pf growth 48h, Cycloheximide cs, Pf growth 96h)
O=[N+]([O-])c1cccc(C=NNc2ccc3ccccc3n2)c1O	HCMV antiviral -96.8 (no result: Shiga toxin inh, Pf growth 48h, Cycloheximide cs, Pf growth 96h)
CCCCCCN1C[C@@H](n2cc(COC(=O)c3ccccc3)nn2)[C@H](O)C[C@@H]1c1ccc(C)cc1	HCMV antiviral -89 (no result: Shiga toxin inh, Pf growth 48h, Cycloheximide cs, Pf growth 96h)
COc1cc2c(cc1OC)CN(C(=O)c1ccc(N3CCCC3)c([N+](=O)[O-])c1)CC2	Pf growth 48h inconclusive, Pf growth 96h inconclusive (no result: Shiga toxin inh, Cycloheximide cs)
CCc1ccc(CC2S/C(=C(\C#N)C(C)=O)NC2=O)cc1 (centres undefined)	Pf growth 48h inconclusive, HCMV antiviral -90, Pf growth 96h 2.9µM
COc1ccc(N2CCN(Cc3cc(OC)c(O)c([N+](=O)[O-])c3)CC2)cc1	none
CC(=O)C(C)Oc1ccc2c3c(c(=O)oc2c1C)CCCC3 (centres undefined)	Pf growth 48h 9.3µM, Pf growth 96h 8.3µM
CC(=O)COC(=O)c1ccc2noc(-c3ccccc3)c2c1	Shiga toxin inh 59.2, HCMV antiviral -67.9, Cycloheximide cs 13.9
Cc1cc(C(=O)NC2CC(C)(C)Cc3c2cnn3-c2ccc(F)cc2)no1 (centres undefined)	Shiga toxin inh 36.7, Pf growth 48h inconclusive
Cc1cccc(OCC(=O)Nc2cccc(C(=O)OCc3cc(=O)n4nc(C(C)C)sc4n3)c2)c1	none (no result: Shiga toxin inh, Pf growth 48h, Cycloheximide cs, Pf growth 96h)
COc1ccc(/C=N\NC(=O)c2ccc(-c3ccccc3)cc2)c(OC)c1OC	Pf growth 96h 0.83µM
Cc1cnc(NC(=O)CCc2ccccc2)s1	Pf growth 48h inconclusive, Cycloheximide cs 24.6 (no result: Shiga toxin inh)
N#CC(c1ccccc1)c1cnccn1 (centres undefined)	none (no result: Shiga toxin inh, Cycloheximide cs)
Cc1ccccc1Nc1cc(C)c2c(O)cccc2n1	Pf growth 48h inconclusive, HCMV antiviral -89, Cycloheximide cs 23
CC(=O)/C=C(\C)N=Nc1c(O)[nH]c2ccccc12	Shiga toxin inh 56.3, Cycloheximide cs 32.3
CNC(=O)c1ccccc1Nc1ccc(SC(F)F)cc1	Shiga toxin inh 24.3, Cycloheximide cs 22.8, Pf growth 96h inconclusive
COc1cc(/C=C2\SC(=S)N(CCC(=O)Nc3ccc(O)cc3)C2=O)cc(OC)c1OC	Pf growth 96h inconclusive
O=S(=O)(Nc1cccc(-c2cn3cccnc3n2)c1)c1ccccc1	Pf growth 48h inconclusive, Pf growth 96h inconclusive
O=C(CCn1cccc1)Nc1cccc(F)c1	Pf growth 96h 12µM
COc1cc(/C=C/c2nc3cc(Cl)ccc3c(=O)n2-c2cccc(C(F)(F)F)c2)cc(OC)c1OC	none (no result: Shiga toxin inh, Pf growth 48h, Cycloheximide cs, Pf growth 96h)
Cc1nn2c(=O)cc(COC(=O)c3cccs3)nc2s1	none (no result: Shiga toxin inh, Pf growth 48h, Cycloheximide cs, Pf growth 96h)
COC(=O)Cc1c(OC)ccn(CCc2c[nH]c3ccccc23)c1=O	Shiga toxin inh 103, Cycloheximide cs 34
CCOCCCn1c(C)nc2c(c1=O)c1nc3ccccc3nc1n2CCC1=CCCCC1	Pf growth 48h inconclusive, HCMV antiviral inconclusive, Pf growth 96h 2.62µM
CSc1ccccc1OCc1cc(C(=O)N2CCC[C@H]2C(N)=O)no1	Pf growth 96h inconclusive
C/C(=N/NS(=O)(=O)c1ccc(F)cc1)c1ccc(NC(=O)c2ccc(C)o2)cc1	Cycloheximide cs 35 (no result: Pf growth 48h)
COC(=O)CN(c1cccc(C)c1)S(=O)(=O)c1ccccc1	Pf growth 96h inconclusive
N#C/C(=C\c1ccccc1)c1nc2ncccc2[nH]1	Pf growth 48h inconclusive
CCOC(=O)c1ccc(N2C(=O)c3[nH]nc(-c4ccc(C)cc4)c3C2c2ccc(O)cc2)cc1 (centres undefined)	HCMV antiviral -74 (no result: Shiga toxin inh, Pf growth 48h, Cycloheximide cs, Pf growth 96h)
O=C(CSc1nnc(C2CC2)n1C1CC1)c1ccccc1F	Pf growth 96h inconclusive (no result: Shiga toxin inh, Cycloheximide cs)
COC(=O)c1c(C)[nH]c(O)c1C=Nc1ccc(Oc2ccccc2)cc1	HCMV antiviral -65.3
Cn1ncc([N+](=O)[O-])c1C(=O)N1CCCCCC1	Pf growth 96h inconclusive
Cc1cc(N2CCN(C(C(=O)NC3CCCC3)C(C)(C)C)CC2)c2ccccc2n1 (centres undefined)	none (no result: Shiga toxin inh, Pf growth 48h, Cycloheximide cs, Pf growth 96h)
CC(=O)N1c2ccc(S(=O)(=O)N3CCC(C(=O)Nc4cc(C)cc(C)c4)CC3)cc2CC1C (centres undefined)	Pf growth 48h inconclusive, HCMV antiviral -61, Pf growth 96h inconclusive
O=C(NCCc1nc2ccccc2n1CCOc1ccc(Cl)cc1)C1CCCCC1	none (no result: Pf growth 48h, HCMV antiviral, Pf growth 96h)
CC(C)NC(=O)C1(C)CSCC(=O)N1CC(F)(F)F (centres undefined)	none (no result: Shiga toxin inh, Pf growth 48h, Cycloheximide cs, Pf growth 96h)
CCOC(=O)c1cnc(SCC(=O)OCC(=O)NC2CCS(=O)(=O)C2)nc1N (centres undefined)	none (no result: Shiga toxin inh, Cycloheximide cs)
Cc1cccc(CSc2nnc(-c3cccs3)n2Cc2ccco2)c1	none
CCOC(=O)c1c(C)[nH]c(C(=O)N/N=C/c2cccc(OC)c2)c1C	Shiga toxin inh active, Cycloheximide cs 15
